From PubChem BioAssay (NCATS)
Several values for one entry are separate records, joined by “and”; a condition that tells them apart may be missing. Equal entries are not always repeated. Inconclusive results are not listed. A call without a number means that no potency is given here. Activity calls are given as the source filed them. The call rests on the fitted dose curve; in most records, active means well fitted inhibition curve with a large enough effect; inconclusive means small, poorly fitted or top-dose-only effect; inactive means flat fitted curve, though single readings scatter.

System: CP211
Assay: qHTS profiling for inhibitors of Plasmodium falciparum proliferation (AID 504749); further: nearly all actives have a fitted effect of over 60% in size
Details: P. falciparum in erythrocytes, SYBR Green DNA, 72 h; series mostly up to 28.7 µM
Method in brief: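 Parasite proliferation within erythrocytes, 72 h exposure. Endpoint: SYBR Green I fluorescence after overnight lysis at room temperature. Controls: 0.29 uM artemisinin, DMSO.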
Potency means the concentration at half of the fitted maximal effect.

Row | Structure (SMILES) | Potency
1 | CCC1(c2ccccc2)CCC(=O)NC1=O (stereo unspecified) | inactive
2 | C[N+]1(CCC(C(N)=O)(c2ccccc2)c2ccccc2)CCCCC1 | inactive
3 | CCC(=O)O[C@H]1CC[C@H]2[C@@H]3CCC4=CC(=O)CC[C@]4(C)[C@H]3CC[C@]12C | inactive
4 | OC(c1ccccc1)(c1ccccc1)C1CCNCC1 | inactive
5 | CC(C)[N+](C)(CCC(C(N)=O)(c1ccccc1)c1ccccc1)C(C)C | inactive
6 | Cc1ncc2n1-c1ccc(Cl)cc1C(c1ccccc1F)=NC2 | inactive
7 | Cc1ccc(N=CN(C)C=Nc2ccc(C)cc2C)c(C)c1 | inactive
8 | CC(C)NCC(O)c1ccc(N)c(C#N)c1 (stereo unspecified) | inactive
9 | CNC(=O)Oc1cccc2ccccc12 | inactive
10 | CCNc1nc(Cl)nc(NCC)n1 | inactive
11 | CC[n+]1c(-c2ccccc2)c2cc(N)ccc2c2ccc(N)cc21 | 213 nM (active) and 601 nM (active)
12 | CCCCCCCCCCCC[N+](C)(C)CCOc1ccccc1 | 8.49 µM (active)
13 | CCOC(=O)NC(O)C(Cl)(Cl)Cl (stereo unspecified) | inactive
14 | CCN(Cc1ccc(Cl)nc1)/C(=C/[N+](=O)[O-])NC | inactive
15 | C[C@H]1C(=O)O[C@@H]2CCN3CC=C(COC(=O)[C@](C)(O)[C@]1(C)O)[C@H]23 | inactive
16 | Oc1c(Br)cc(Br)cc1Br | inactive

Row | Structure (SMILES) | Potency
17 | C[C@]12CC[C@H]3[C@@H](CC=C4C[C@@H](O)CC[C@@]43C)[C@@H]1CC[C@@H]2O | inactive
18 | COP(=O)(OC)C(O)C(Cl)(Cl)Cl (stereo unspecified) | inactive
19 | CCN(CC)C(C)C(=O)c1ccccc1 (stereo unspecified) | inactive
20 | COP(=O)(OC)OC=C(Cl)Cl | inactive
21 | CNC(=O)NC(O)C(Cl)(Cl)Cl (stereo unspecified) | inactive
22 | NC(=O)CN1CCCC1=O | inactive
23 | CCC1(CC)C(=O)NC(=O)NC1=O | inactive
24 | O=c1n(Cl)c(=O)n(Cl)c(=O)n1Cl | inactive
25 | CC(C)C(Br)C(=O)NC(N)=O (stereo unspecified) | inactive
26 | CN(C)C(=S)SSC(=S)N(C)C | 2.69 µM (active)
27 | COP(=S)(OC)Oc1ccc(Sc2ccc(OP(=S)(OC)OC)cc2)cc1 | inactive
28 | NCc1cccnc1 | inactive
29 | COc1ccc(C(=O)N2CCCC2=O)cc1 | inactive
30 | c1ccc2nc(N3CCNCC3)ccc2c1 | inactive
31 | CC(C)(C)OC(=O)c1ncn2c1[C@@H]1CCCN1C(=O)c1c(Br)cccc1-2 | inactive
